Test results taken from PubChem BioAssay (NCATS).
Records with an inconclusive call do not appear. The source made the active and inactive calls. The call rests on the fitted dose curve; in most records, active means well fitted inhibition curve with a large enough effect; inconclusive means small, poorly fitted or top-dose-only effect; inactive means flat fitted curve, though single readings scatter.

Columns and labels:
Assay in all cases: Cytotoxic Profiling of Annotated Libraries Using Quantitative High-Throughput Screening (AID 1296008); further: nearly all actives have a fitted effect of over 60% in size
Details in all cases: Five cell lines viability, CellTiter-Glo ATP luminescence, 48-72 h; max response: hits give low values
CRL-7250 = normal cell line; test system: CRL-7250
Outline: (§1)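 Cells exposed to compounds for 48 or 72 hr at 37 degrees Celsius. Viability read as ATP-coupled luminescence with CellTiter-Glo after 10 min at room temperature.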

HEK293 = test system: HEK293
Outline: as §1

HaCat = test system: HaCat
Outline: as §1

KB-3-1 = test system: KB-3-1
Outline: as §1

NIH3T3 = test system: NIH3T3
Outline: as §1

Measured: max response
On the % scale 0 is the no-effect control and ±100 the full control effect.

CCNC(=O)C1CC(F)(c2ccc(CN3CCCC3)c(F)c2)C1 (stereo not given)
inactive: CRL-7250 | HEK293 -0.849% | HaCat | KB-3-1 3.84% | NIH3T3

COc1ccc(CCC(=O)c2c(O)cc(O[C@@H]3O[C@H](CO)[C@@H](O)[C@H](O)[C@H]3O[C@@H]3O[C@@H](C)[C@H](O)[C@@H](O)[C@H]3O)cc2O)cc1O
inactive: CRL-7250 -2.32% | HEK293 0.838% | HaCat 4.19% | KB-3-1 | NIH3T3

Cc1ccc(-c2c(-c3nn(C)c4ncnc(N5CC[C@H](N6CCCCC6)C5)c34)cnn2C)cc1
inactive: CRL-7250 -0.469% | HEK293 -5.54% | HaCat | KB-3-1 -0.872% | NIH3T3

C=C(C)[C@@]1(O)C[C@@]2(C)C(=CC1=O)CC[C@@H](O)[C@@H]2C
inactive: CRL-7250 3.28% | HEK293 4.61% | HaCat | KB-3-1 -1.96% | NIH3T3

C[C@@H]1O[C@@H](O[C@H]2[C@H](O[C@H]3[C@H](O[C@H]4CC[C@@]5(C)C(CC[C@]6(C)C5CC=C5[C@@H]7CC(C)(C)CC(=O)[C@]7(C)CC[C@]56C)[C@@]4(C)CO)O[C@H](C(=O)O)[C@@H](O)[C@@H]3O)O[C@H](CO)[C@H](O)[C@@H]2O)[C@H](O)[C@H](O)[C@H]1O (stereo not given in full)
inactive: CRL-7250 -2.01% | HEK293 -1.03% | HaCat | KB-3-1 | NIH3T3 0.221%
